# Reference: PubChem BioAssay (EPA / NIEHS)
# Activity calls are given as the source filed them. How the source made its calls: active means hit-call score of the fitted dose curve at least 0.9, where 1 is the maximum; inactive means score below 0.9.
# Tests used:
# [1] = read-out: Plasminogen activator inhibitor-1 (PAI1), SERPINE1 (gene 5054); assay: BSK_hDFCGF_PAI1: BioMAP Diversity Plus: hDFCGF Assay for Plasminogen activator inhibitor-1 (PAI1) Biomarker Activity (AID 2283066); conditions: primary human foreskin fibroblasts; actives raise or lower the signal
# How it was run: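 PAI-1 levels, determined by ELISA, served as the endpoint in human foreskin fibroblast cultures exposed to compound for 24 h, with DMSO as baseline.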
# [2] = read-out: Intercellular Adhesion Molecule 1 (ICAM1), ICAM1 (gene 3383); assay: BSK_KF3CT_ICAM1: BioMAP Diversity Plus: KF3CT Assay for Intercellular Adhesion Molecule 1 (ICAM1) Biomarker Activity (AID 2283067); conditions: primary human keratinocytes with fibroblasts; actives raise or lower the signal
# How it was run: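 Human keratinocyte–foreskin fibroblast co-culture was treated for 24 h. Cell-surface ICAM-1 was quantified by ELISA, fitted bidirectionally relative to DMSO. Cytotoxicity was checked in parallel cultures by SRB total-protein staining.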
# [3] = read-out: Interferon-gamma inducible Protein 10 (IP10), CXCL10 (gene 3627); assay: BSK_KF3CT_IP10: BioMAP Diversity Plus: KF3CT Assay for Interferon-gamma inducible Protein 10 (IP10) Biomarker Activity (AID 2283068); conditions: primary human keratinocytes with fibroblasts; actives raise or lower the signal
# How it was run: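 In a primary skin co-culture of keratinocytes and fibroblasts, IP-10 is quantified by ELISA at 24 h after dosing. SRB staining of parallel wells monitors overt toxicity. Curves are fitted both directions against DMSO.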
# [4] = BSK_KF3CT_SRB: Viability Assessment in the BioMAP Diversity Plus: KF3CT Assay (AID 2283069); conditions: primary human keratinocytes with fibroblasts;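 further: total protein by sulforhodamine B staining as a cytotoxicity measure; fitted for both signal gain and loss against DMSO baseline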
# How it was run: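 Human keratinocyte and foreskin fibroblast co-culture exposed to chemical for 24 h. Total protein measured in parallel cultures by 0.1% sulforhodamine B staining after 10% TCA fixation, read at 560 nm; bidirectional fit relative to DMSO.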
# [5] = read-out: Interleukin-1 alpha (IL1a), IL1A (gene 3552); assay: BSK_KF3CT_IL1a: BioMAP Diversity Plus: KF3CT Assay for Interleukin-1 alpha (IL1a) Biomarker Activity (AID 2283070); conditions: primary human keratinocytes with fibroblasts; actives raise or lower the signal
# How it was run: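 Primary human keratinocyte plus foreskin fibroblast co-culture, dosed and measured at 24 h in 96-well plates. IL-1a level quantified by ELISA; bidirectional fit relative to DMSO.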
# [6] = read-out: TIMP metallopeptidase inhibitor 2 (TIMP2), TIMP2 (gene 7077); assay: BSK_KF3CT_TIMP2: BioMAP Diversity Plus: KF3CT Assay for TIMP metallopeptidase inhibitor 2 (TIMP2) Biomarker Activity (AID 2283071); conditions: primary human keratinocytes with fibroblasts; actives raise or lower the signal
# How it was run: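 Keratinocyte–fibroblast co-culture, 24 h exposure; TIMP-2 ELISA, DMSO-normalised bidirectional fit. Parallel SRB (0.1%, TCA-fixed, 560 nm) total-protein staining gauges cytotoxicity.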
# [7] = read-out: Transforming growth factor beta 1 (TGFb1), TGFB1 (gene 7040); assay: BSK_KF3CT_TGFb1: BioMAP Diversity Plus: KF3CT Assay for Transforming growth factor beta 1 (TGFb1) Biomarker Activity (AID 2283072); conditions: primary human keratinocytes with fibroblasts; actives raise or lower the signal
# How it was run: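 Signal changes in either direction, relative to DMSO, define activity here. TGF-b1 is read by ELISA from a human keratinocyte-fibroblast co-culture 24 h post-dose.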
# [8] = read-out: C-C motif chemokine 2 (Homo sapiens) (UniProt P13500); assay: BSK_KF3CT_MCP1: BioMAP Diversity Plus: KF3CT Assay for Monocyte Chemoattractant Protein 1 (MCP1/CCL2) Biomarker Activity (AID 2283073); conditions: primary human keratinocytes with fibroblasts; actives raise or lower the signal
# How it was run: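 Human keratinocyte–foreskin fibroblast co-culture; MCP-1 measured by ELISA 24 h after dosing. Bidirectional fit vs DMSO; cytotoxicity tracked by SRB total protein in parallel cultures.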
# [9] = read-out: Matrix Metallopeptidase 9 (MMP9), MMP9 (gene 4318); assay: BSK_KF3CT_MMP9: BioMAP Diversity Plus: KF3CT Assay for Matrix Metallopeptidase 9 (MMP9) Biomarker Activity (AID 2283074); conditions: primary human keratinocytes with fibroblasts; actives raise or lower the signal;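 on AC50: MMP9 protein level quantified by ELISA in the co-culture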
# How it was run: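 Human keratinocyte and foreskin fibroblast co-culture exposed to chemicals for 24 h; MMP9 biomarker measured by ELISA, bidirectional fitting relative to DMSO; cytotoxicity tracked by SRB total protein staining in parallel cultures.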
# [10] = read-out: urokinase plasminogen activator (uPA), PLAU (gene 5328); assay: BSK_KF3CT_uPA: BioMAP Diversity Plus: KF3CT Assay for urokinase plasminogen activator (uPA) Biomarker Activity (AID 2283075); conditions: primary human keratinocytes with fibroblasts; actives raise or lower the signal
# How it was run: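 Primary human keratinocyte/foreskin fibroblast co-culture exposed to chemical; uPA measured by ELISA at 24 h. Bidirectional fit versus DMSO, with parallel SRB total-protein staining for cytotoxicity.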
# CD40, CD40 (gene 958) = assay: BSK_LPS_CD40: BioMAP Diversity Plus: LPS Assay for CD40 Biomarker Activity (AID 2283076); conditions: primary human HUVEC with PBMC; actives raise or lower the signal
# How it was run: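 HUVEC plus PBMC co-culture stimulated with LPS; CD40 quantified by ELISA 24 h after compound dosing. Fitting was bidirectional relative to DMSO. SRB staining of parallel cultures flagged overt cytotoxicity.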
# [11] = read-out: E-selectin (Homo sapiens) (UniProt P16581); assay: BSK_LPS_Eselectin: BioMAP Diversity Plus: LPS Assay for Eselectin Biomarker Activity (AID 2283077); conditions: primary human HUVEC with PBMC; actives raise or lower the signal
# How it was run: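 Human umbilical vein endothelial cells co-cultured with PBMC under LPS stimulation; cell-surface E-selectin measured by ELISA 24 h after dosing. Change in either direction versus DMSO, with SRB total-protein staining in parallel cultures for cytotoxicity.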
# [12] = read-out: Interleukin-8 (IL8), CXCL8 (gene 3576); assay: BSK_LPS_IL8: BioMAP Diversity Plus: LPS Assay for Interleukin-8 (IL8) Biomarker Activity (AID 2283078); conditions: primary human HUVEC with PBMC; actives raise or lower the signal
# How it was run: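 Human umbilical vein endothelial cells co-cultured with PBMC, LPS-stimulated, exposed to compound for 24 h. IL-8 quantified by ELISA; fitted in both directions against DMSO, with SRB total-protein staining of parallel cultures for cytotoxicity.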
# [13] = BSK_LPS_SRB: Viability Assessment in the BioMAP Diversity Plus: LPS Assay (AID 2283079); conditions: primary human HUVEC with PBMC;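 further: total protein by sulforhodamine B absorbance as a cytotoxicity measure; measured one day after compound addition; fitted in both directions against DMSO so loss or gain of signal counts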
# How it was run: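 Co-culture of human umbilical vein endothelial cells and PBMC, read 24 h after dosing. Total protein by 0.1% SRB staining after 10% TCA fixation, absorbance at 560 nm; bidirectional fit against DMSO.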
# [14] = read-out: Interleukin-1 alpha (IL1a), IL1A (gene 3552); assay: BSK_LPS_IL1a: BioMAP Diversity Plus: LPS Assay for Interleukin-1 alpha (IL1a) Biomarker Activity (AID 2283080); conditions: primary human HUVEC with PBMC; actives raise or lower the signal
# How it was run: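 Human umbilical vein endothelial cells co-cultured with PBMC and stimulated with LPS; IL-1a measured by ELISA 24 h after dosing. Bidirectional fitting against DMSO; cytotoxicity checked by SRB staining in parallel cultures.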
# [15] = read-out: Monocyte Chemoattractant Protein-1 (MCP1), CCL2 (gene 6347); assay: BSK_LPS_MCP1: BioMAP Diversity Plus: LPS Assay for Monocyte Chemoattractant Protein-1 (MCP1) Biomarker Activity (AID 2283081); conditions: primary human HUVEC with PBMC; actives raise or lower the signal;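 on AC50: secreted MCP-1 protein quantified by ELISA in culture supernatant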
# How it was run: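 Human umbilical vein endothelial cells co-cultured with PBMC, LPS-stimulated; secreted MCP-1 measured by ELISA 24 h after compound addition. Bidirectional curve fitting against DMSO baseline; SRB total-protein staining in parallel cultures for cytotoxicity.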
# [16] = BSK_LPS_PGE2: BioMAP Diversity Plus: LPS Assay for Prostaglandin E2 (PGE2) Biomarker Activity (AID 2283082); conditions: primary human HUVEC with PBMC; actives raise or lower the signal;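 on AC50: secreted prostaglandin E2 measured by ELISA in LPS-stimulated co-culture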
# How it was run: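 Endpoint derived from bidirectional curve fitting versus DMSO of ELISA-measured PGE2 in LPS-stimulated human primary vascular co-culture (HUVEC with PBMC) harvested at 24 h.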
# [17] = read-out: Macrophage colony-stimulating factor (MCSF), CSF1 (gene 1435); assay: BSK_LPS_MCSF: BioMAP Diversity Plus: LPS Assay for Macrophage colony-stimulating factor (MCSF) Biomarker Activity (AID 2283083); conditions: primary human HUVEC with PBMC; actives raise or lower the signal
# How it was run: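 HUVEC–PBMC co-culture, M-CSF measured by ELISA 24 h after chemical dosing. Fitted in both directions relative to DMSO as negative control; overt cytotoxicity assessed by SRB total-protein staining in parallel cultures.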
# [18] = read-out: Tissue Factor, F3 (gene 2152); assay: BSK_LPS_TissueFactor: BioMAP Diversity Plus: LPS Assay for Tissue Factor Biomarker Activity (AID 2283084); conditions: primary human HUVEC with PBMC; actives raise or lower the signal
# How it was run: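 Human umbilical vein endothelial cells co-cultured with PBMC were dosed with compound. Cell-surface CD142 was measured by ELISA 24 h later. Activity was fitted bidirectionally against DMSO, with SRB total-protein staining in parallel cultures for cytotoxicity.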
# [19] = read-out: Tumor necrosis factor (Homo sapiens) (UniProt P01375); assay: BSK_LPS_TNFa: BioMAP Diversity Plus: LPS Assay for Tumour Necrosis Factor alpha (TNFa) Biomarker Activity (AID 2283085); conditions: primary human HUVEC with PBMC; actives raise or lower the signal;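 on AC50: TNFa protein level quantified by ELISA in the co-culture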
# How it was run: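 Primary human vascular co-culture of HUVEC and PBMC; TNFa ELISA 24 h after treatment, analysed as increase or decrease relative to DMSO control.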
# Sequence of E-selectin (Homo sapiens) (P16581 whole entry, looked up): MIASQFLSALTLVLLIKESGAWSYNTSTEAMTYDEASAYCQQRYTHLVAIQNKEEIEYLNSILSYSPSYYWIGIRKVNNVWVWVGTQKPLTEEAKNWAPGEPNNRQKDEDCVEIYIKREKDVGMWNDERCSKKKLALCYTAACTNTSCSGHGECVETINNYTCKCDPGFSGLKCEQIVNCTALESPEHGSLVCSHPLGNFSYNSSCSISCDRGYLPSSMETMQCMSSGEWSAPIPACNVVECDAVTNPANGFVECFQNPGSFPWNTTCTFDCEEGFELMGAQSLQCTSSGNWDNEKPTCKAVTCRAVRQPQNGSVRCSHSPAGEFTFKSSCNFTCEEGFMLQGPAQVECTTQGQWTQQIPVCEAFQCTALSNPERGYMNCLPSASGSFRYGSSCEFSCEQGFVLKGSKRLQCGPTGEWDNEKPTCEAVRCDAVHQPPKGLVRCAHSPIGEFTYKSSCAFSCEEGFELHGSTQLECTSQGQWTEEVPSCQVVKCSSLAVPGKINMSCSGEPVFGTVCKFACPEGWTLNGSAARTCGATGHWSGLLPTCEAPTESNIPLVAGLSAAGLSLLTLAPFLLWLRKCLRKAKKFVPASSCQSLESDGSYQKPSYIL
# Sequence of Tumor necrosis factor (Homo sapiens) (P01375 whole entry, looked up): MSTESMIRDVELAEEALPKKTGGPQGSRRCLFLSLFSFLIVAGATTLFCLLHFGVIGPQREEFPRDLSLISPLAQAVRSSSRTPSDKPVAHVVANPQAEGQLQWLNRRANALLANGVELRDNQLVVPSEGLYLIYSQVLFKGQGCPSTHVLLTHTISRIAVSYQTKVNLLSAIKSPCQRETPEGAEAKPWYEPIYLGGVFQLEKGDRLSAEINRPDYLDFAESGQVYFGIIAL
compound,measurement,setting,value
CCc1cc(SCc2sc(-c3ccc(C(F)(F)F)cc3)nc2CN2CCN(c3ccc(OC)cc3)CC2)ccc1OCC(=O)O,AC50,[1],3.17 µM (active)
same,AC50,[2],7.27 µM (active)
same,AC50,[3],3.58 µM (active)
same,AC50,[4],3.42 µM (active)
same,AC50,[5],7.25 µM (active)
same,AC50,[6],7.31 µM (active)
same,AC50,[7],4.39 µM (active)
same,AC50,[8],4.26 µM (active)
same,AC50,[9],4.08 µM (active)
same,AC50,[10],5.22 µM (active)
same,AC50,"CD40, CD40 (gene 958)",6.6 µM (active)
same,AC50,[11],14.8 µM (active)
same,AC50,[12],33.6 µM (active)
same,AC50,[13],13.4 µM (active)
same,AC50,[14],30.6 µM (active)
same,AC50,[15],12.3 µM (active)
same,AC50,[16],20 µM (active)
same,AC50,[17],13.3 µM (active)
same,AC50,[18],30.2 µM (active)
same,AC50,[19],38.1 µM (active)
CC(C)(O)c1coc(S(=O)(=O)NC(=O)Nc2c3c(cc4c2CCC4)CCC3)c1,outcome,[1],inactive
same,outcome,[2],inactive
same,outcome,[3],inactive
same,outcome,[4],inactive
same,outcome,[5],inactive
same,outcome,[6],inactive
same,outcome,[7],inactive
same,outcome,[8],inactive
same,outcome,[9],inactive
same,outcome,[10],inactive
same,outcome,"CD40, CD40 (gene 958)",inactive
same,outcome,[11],inactive
same,AC50,[12],0.148 µM (active)
same,outcome,[13],inactive
same,outcome,[15],inactive
same,outcome,[16],inactive
same,outcome,[17],inactive
same,outcome,[18],inactive
same,AC50,[19],0.405 µM (active)
CC[C@H]1OC(=O)[C@H](C)[C@@H](O[C@H]2C[C@@](C)(OC)[C@@H](O)[C@H](C)O2)[C@H](C)[C@@H](O[C@@H]2O[C@H](C)C[C@H](N(C)C)[C@H]2O)[C@](C)(O)C[C@@H](C)C(=O)[C@H](C)[C@@H](O)[C@]1(C)O,outcome,[1],inactive
same,outcome,[2],inactive
same,outcome,[3],inactive
same,outcome,[4],inactive
same,outcome,[5],inactive
same,outcome,[6],inactive
same,outcome,[7],inactive
same,outcome,[8],inactive
same,outcome,[9],inactive
same,outcome,[10],inactive
same,outcome,"CD40, CD40 (gene 958)",inactive
same,outcome,[11],inactive
same,outcome,[12],inactive
same,outcome,[13],inactive
same,outcome,[14],inactive
same,outcome,[15],inactive
same,outcome,[16],inactive
same,outcome,[17],inactive
same,outcome,[18],inactive
same,outcome,[19],inactive
